Screening results as filed in PubChem BioAssay.
RecA splice inh: Mtb RecA intein splicing inhibitors, primary screen, biochemical, fluorescence, HTS. inhibition, % (no concentration beside the values). AID 2221, 2009. 290,000 compounds, 0.75% hits. cell-free RecA intein splicing; in the data active = inhibition above about 30%; inconclusive = no clear call, values can overlap the other calls
BJeLR viability: MLPCN primary cell-based screen for lethality selective to Ras in HRASV12 cells. BJeLR (HRASV12) viability, CellTiter-Glo ATP luminescence, 48 h. inhibition, % (no concentration beside the values). 300,000 compounds, 0.17% hits. AID 1554, 2009; in the data active = inhibition above about 50%; inconclusive = no clear call, values can overlap the other calls
PrPC surface inh: inhibitors of human cell surface prion protein PrPC, primary screen, cell-based, TR-FRET. Major prion protein (Homo sapiens), P04156. TR-FRET read-out. inhibition, % at 13.8 µM. 370,000 compounds, 0.43% hits. AID 720596, 2013; in the data active = inhibition above about 24%
PfHsp40 yeast: rescue of yeast from PfHsp40 toxicity, primary screen, S. cerevisiae, ATP luminescence. 340,000 compounds, 0.68% hits. growth rescue, % at 12.5 µM. S. cerevisiae expressing PfHsp40, growth rescue; in the data active = growth rescue above about 28%, passing the limit was not always enough; inconclusive = no clear call, values can overlap the other calls;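 also: yeast W303a lacking pdr1 and pdr3 grown in galactose medium; growth measured after three days at 30 °C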
PrP UTR inh: inhibition of PrP 5' UTR reporter expression; cell-based PrP 5' UTR mRNA reporter, plate reader; inhibition, % (test concentration not listed); 340,000 compounds, 0.35% hits; in the data active = inhibition above about 52%
PriA SSB inh: inhibitors of Klebsiella pneumoniae PriA binding to SSB C-terminal tail, primary screen, biochemical, AlphaScreen. inhibition, % at 33 µM. 430,000 compounds, 0.6% hits. AID 1272365, 2023. AlphaScreen SSBct-PriA binding, biotinylated peptide. PriA–SSB C-terminal tail interaction (Klebsiella pneumoniae); in the data active = inhibition mostly above about 37%, no sharp cut-off; inactive = mostly below about 20%
PrP 5UTR single: prion 5' UTR mRNA inhibition, cherry-pick retest; inhibition, % at 2.5 µM; 1,100 compounds, 48% hits; shares compounds with PrP UTR inh; AID 504592, 2011; cell-based prion protein 5' UTR reporter, plate reader; in the data active = inhibition above about 54%; inconclusive = no clear call, values can overlap the other calls
Each line names hits and unclear results; the compound was inactive in the other large screens (follow-up assays come after a bar, where shown); ! = not confirmed by another sample. An excerpt weighted towards active compounds, which were near 1.9% of everything screened.

CN(C(=O)c1cc2ccccc2oc1=O)C1(C)CCS(=O)(=O)C1 (stereo unspecified)	PrP UTR inh 81.3 | PrP 5UTR single inactive
O=C(NCc1cccnc1)c1ccccc1Br	PrP UTR inh 77 | PrP 5UTR single inactive
C#C[C@]1(O)CC[C@H]2[C@@H]3CCc4cc(OC5CCCC5)ccc4[C@H]3CC[C@@]21C	PrP UTR inh 60.5! | PrP 5UTR single inactive
CCOC(=O)C1(Cc2ccccc2)CCCCCC1=O (stereo unspecified)	PrP UTR inh 55.4 (no result: RecA splice inh, BJeLR viability) | PrP 5UTR single inactive
CCCc1c(C(=O)Nc2ccc(C(F)(F)F)cc2)cnn1-c1ccccc1	PrP UTR inh 65.1 | PrP 5UTR single inactive
Cc1ccc(NC(=O)c2cc3ccccc3oc2=O)cc1S(=O)(=O)N(C)C	PrP UTR inh 90.4 (no result: PrPC surface inh) | PrP 5UTR single 89.6
Fc1ccc2[nH]c3c(Cl)ncnc3c2c1	none
O=C(Nc1nnc(-c2ccccc2)s1)c1cc(S(=O)(=O)N2CCOCC2)c(Cl)cc1Cl	none
CC(C)(C)n1nc2c(c1N)CSC2	none (no result: RecA splice inh, BJeLR viability, PrPC surface inh, PfHsp40 yeast, PrP UTR inh)
COc1ccccc1N1CCN(CCNC(=O)c2cc3ccccc3oc2=O)CC1	none (no result: RecA splice inh, BJeLR viability, PrPC surface inh, PfHsp40 yeast, PrP UTR inh)
COc1ccccc1OCCC(=O)OCC(=O)NCc1ccc(F)cc1	PrP UTR inh 88 (no result: RecA splice inh, BJeLR viability) | PrP 5UTR single inactive
O=C(NC1CCCCC1)c1n[nH]c2c1CCCCC2	PrP UTR inh 79 (no result: RecA splice inh, BJeLR viability) | PrP 5UTR single 59
O=C(NCCc1ccccc1)C(c1cccs1)N(C(=O)c1csnn1)C1CC1 (stereo unspecified)	none
COc1ccc(F)cc1S(=O)(=O)N1CCN(c2ccc(-c3ccco3)nn2)CC1	none (no result: RecA splice inh, BJeLR viability, PrPC surface inh, PfHsp40 yeast, PrP UTR inh)
CN1CCN(C(CN)c2ccc(F)cc2)CC1 (stereo unspecified)	none (no result: RecA splice inh, BJeLR viability, PrPC surface inh, PfHsp40 yeast, PrP UTR inh)
COc1ccc(S(=O)(=O)Nc2cnc(N3CCOCC3)nc2)cc1C	none (no result: RecA splice inh, BJeLR viability, PrPC surface inh, PfHsp40 yeast, PrP UTR inh)
CCOC(=O)c1c(C)[nH]c(C(=O)N/N=C/c2ccc(Br)cc2)c1C	PrP UTR inh 55.1 | PrP 5UTR single 87.7
CC1CCN(C(=O)c2ccc3c(c2NCCO)C(=O)c2ccccc2C3=O)CC1	none
CCOC(=O)c1c(C)[nH]c(C(=O)NN=Cc2ccccc2O)c1C	none (no result: RecA splice inh, BJeLR viability, PrPC surface inh, PfHsp40 yeast, PrP UTR inh)
O=C1CC(N2CCN(c3ccccc3)CC2)C(=O)N1c1ccc(SC(F)F)cc1 (stereo unspecified)	none (no result: RecA splice inh, BJeLR viability, PrPC surface inh, PfHsp40 yeast, PrP UTR inh)
C[C@@H]1COC(=O)[C@@H](Cc2ccc(F)cc2)C/C=C\C[C@H](CC(=O)N(CCO)Cc2ccccc2)C(=O)N1	PrP UTR inh 85.2 (no result: RecA splice inh, BJeLR viability) | PrP 5UTR single inactive
CCCNS(=O)(=O)c1cccc(C(=O)OCc2cc(=O)oc3cc(OC)ccc23)c1	PrP UTR inh 57.2 | PrP 5UTR single 69.2
O=C(NCc1ccccc1Cl)C(=O)NCC(c1cccnc1)N1CCc2ccccc2C1 (stereo unspecified)	none (no result: RecA splice inh, BJeLR viability, PrPC surface inh, PfHsp40 yeast, PrP UTR inh)
COc1ccc(S(=O)(=O)Cc2ccc(C(=O)N3CCOCC3)o2)cc1	PrP UTR inh 71 (no result: RecA splice inh) | PrP 5UTR single inactive
Cc1ccc(-c2cc3c(nn2)-c2ccccc2C3=O)cc1	PrP UTR inh 75.6 | PrP 5UTR single 82.4
COC(=O)c1ccc2c(c1)c(-c1ccccc1)c(-c1ccccc1)n2C	PrP UTR inh 85 (no result: RecA splice inh, BJeLR viability) | PrP 5UTR single inactive
Cc1ccnc(NC(=O)c2cc3ccccc3o2)c1	PrP UTR inh 58.3 | PrP 5UTR single inconclusive
COc1cc(/C=C2\COC/C(=C\c3cc(OC)c(OC)c(OC)c3)C2=O)cc(OC)c1OC	PrP UTR inh 89 | PrP 5UTR single 97
c1ccc(C(Nc2cccnc2)c2ccccc2)cc1	PrP UTR inh 71.2 (no result: RecA splice inh, BJeLR viability) | PrP 5UTR single inactive
Cc1cc(=O)oc(C)c1C(=O)N1CCN(C(c2ccccc2)c2ccccc2)CC1	PrP UTR inh 72.5 | PrP 5UTR single inactive
Nc1n[nH]c(-c2ccccn2)n1	none (no result: RecA splice inh, BJeLR viability, PrPC surface inh, PfHsp40 yeast, PrP UTR inh)
